# Screening data: PubChem, several laboratories
# Compounds with a hit are over-represented: about 3.5% of the library has one in this group of screens.
# UHRF1 binding: UHRF1 methyl-DNA binding inhibition; inhibition, % at 4.4 µM; 370,000 compounds, 0.75% hits; UHRF1 binding to methylated oligo, TR-FRET; in the data active = inhibition above about 21%;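 note: UHRF1 SRA domain binding a hemimethylated CpG hairpin DNA probe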
# DNMT1 block: DNMT1 (human) enzyme inhibition. DNMT1 molecular beacon, Hinp1I cleavage, fluorescence. inhibition (reported as % activation of signal), % at 10 µM. AID 588458. 360,000 compounds, 0.83% hits. P26358; in the data active = inhibition above about 50%
# PG9 Ab binder: binds the HIV-1 gp120 antibody PG9; TR-FRET gp120-PG9 antibody binding; inhibition, % at 6.7 µM; 360,000 compounds, 0.43% hits; in the data active = inhibition above about 8.5%
# rCAG RNA binder: r(CAG) repeat RNA binding. 370,000 compounds, 1.3% hits. inhibition, % at 3 µM. AID 651821. TO-PRO-1 dye displacement fluorescence;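 active = inhibition above the plate cutoff, the mean of all test compounds on that plate plus 3 SD, cut at about 35% in these data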;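 note: higher means more dye released from RNA so lower well fluorescence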
# LEDGF integ inh: blocks HIV-1 LEDGF/p75-dependent DNA integration. TR-FRET IN-LEDGF/p75 DNA integration, Eu/Cy5. inhibition, % at 3.7 µM. 370,000 compounds, 0.64% hits. AID 743269;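 active = inhibition above the screen-wide mean plus 3 SD, cut at about 13% in these data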;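 note: signal is the Cy5 over europium emission ratio at 671 and 618 nm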
# MBD2 inh: blocks human MBD2 binding to methylated DNA. inhibition, % at 4.4 µM. 370,000 compounds, 0.31% hits. AID 686964. TR-FRET, MBD2 binding to methylated oligonucleotide; in the data active = inhibition above about 13%
# Target sequence (Q9UBB5 whole entry, looked up): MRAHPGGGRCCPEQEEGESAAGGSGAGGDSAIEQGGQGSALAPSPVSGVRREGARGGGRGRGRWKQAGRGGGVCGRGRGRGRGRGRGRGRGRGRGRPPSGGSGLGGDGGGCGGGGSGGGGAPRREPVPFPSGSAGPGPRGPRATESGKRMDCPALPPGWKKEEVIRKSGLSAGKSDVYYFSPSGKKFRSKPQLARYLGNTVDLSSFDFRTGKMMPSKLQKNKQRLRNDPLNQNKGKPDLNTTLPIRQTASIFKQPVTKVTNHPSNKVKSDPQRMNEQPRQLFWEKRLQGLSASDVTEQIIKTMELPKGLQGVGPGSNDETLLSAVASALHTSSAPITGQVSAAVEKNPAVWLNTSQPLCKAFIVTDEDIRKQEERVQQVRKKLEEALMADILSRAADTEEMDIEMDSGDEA
# rCAG binder conf: r(CAG) RNA repeat binding, confirmation. AID 652065. inhibition, % at 3 µM. shares compounds with rCAG RNA binder. 4,300 compounds, 70% hits. TO-PRO-1 dye displacement fluorescence;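 active = inhibition above a per-plate cutoff, the mean inhibition of sample wells plus 3 SD, cut at about 35% in these data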;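 note: loss of TO-PRO-1 fluorescence as compound displaces dye from 1x1 AA loop RNA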
# DNA CAG counter: DNA CAG dye complex inhibition counter-screen | shares compounds with rCAG RNA binder | AID 652068 | 4,300 compounds, 94% hits | d(CAG) DNA oligo TO-PRO-1 dye displacement, fluorescence | inhibition, % at 3 µM;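 active = inhibition above its plate's cutoff, the mean test-well inhibition plus 3 SD, cut at about 4.8% in these data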;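 note: hits displace the dye from DNA and so lower well fluorescence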
# DNA CAG DR: disrupts DNA CAG TO-PRO-1 complex in dose response | shares compounds with rCAG RNA binder | DNA CAG/GTC duplex TO-PRO-1 dye displacement fluorescence | IC50, µM | 250 compounds, 20% hits; in the data active = IC50 below about 10 µM
# Hits are given with their value; 0 = inactive; - = not tested or not shown.
SMILES,UHRF1 binding,DNMT1 block,PG9 Ab binder,rCAG RNA binder,LEDGF integ inh,MBD2 inh,rCAG binder conf,DNA CAG counter,others
O=C(COc1ccc(Cl)cc1)Nc1cccc(S(=O)(=O)NCc2ccco2)c1,0,0,0,0,0,0,-,-,
Cc1ccc(S(=O)(=O)N2CCCCC2)cc1NC(=O)Cn1cnc2c1c(=O)n(C)c(=O)n2C,0,0,0,0,0,0,-,-,
COc1cccc(CNC(=O)[C@@H]2CCCN2C(=O)[C@@H]2CCCN2C(=O)c2c(F)cccc2F)c1,0,-,0,0,0,0,-,-,
Cc1nc(NS(=O)(=O)c2ccccc2)sc1C(=O)N/N=C/c1ccccc1,0,0,0,69,0,0,43,11,
O=C(CCN1C(=O)S/C(=C/c2ccccc2)C1=O)Nc1ccc(O)c(C(=O)O)c1,0,0,0,56,0,0,40,14,
Cc1cn([C@H]2C[C@H](O)[C@@H](CNC(=O)[C@H]3CCC(=O)N3)O2)c(=O)[nH]c1=O,0,0,0,0,0,0,-,-,
O=C(C1=NN[C@@H]2C(=O)N(c3cccc(C(F)(F)F)c3)C(=O)[C@H]12)C(c1ccccc1)c1ccccc1,0,0,0,54.5,0,0,0,8.9,
CCOc1ccccc1C(=O)Nc1ccc(S(=O)(=O)Nc2cc(OC)nc(OC)n2)cc1,0,0,0,50.9,0,0,0,7.6,
CC1CCc2c(sc(NC(=O)c3ccccc3C(=O)O)c2C#N)C1 (stereo unspecified),0,0,0,0,0,0,-,-,
O=C(C1CCCO1)N1CCN(S(=O)(=O)c2ccc(Cl)cc2)CC1 (stereo unspecified),0,0,0,0,0,0,-,-,
Cc1ccc(S(=O)(=O)Nc2nc(C)c(C(=O)NN)s2)cc1,0,0,0,58,0,0,0,0,
Cc1ccc(C(C)C)c(OCC(=O)NS(=O)(=O)c2ccc(Cl)cc2)c1,0,0,0,51,0,0,36,7.0,
COc1ccc([C@@H]2CC=C(C(=O)O)[C@H](c3cccc(Cl)c3)N2S(=O)(=O)c2ccc(Cl)cc2)cc1,0,0,0,74.1,0,0,71.1,32.9,DNA CAG DR=0
CN1C(=O)/C(=C/c2ccc(C(=O)Nc3ccc(O)cc3C(=O)O)cc2)SC1=S,0,0,0,55,0,0,94,82,
O=[N+]([O-])c1ccc2nc(NS(=O)(=O)c3ccc(Cl)cc3)sc2c1,0,0,0,72,0,0,76,28,
CCOC(=O)c1c(NC(=O)/C=C/C(=O)O)sc(C)c1-c1ccc(Cl)cc1,0,0,0,45.5,0,0,45.5,11.4,
CN(CC(O)COc1ccc2ccccc2c1)C1CCCCC1 (stereo unspecified),0,0,0,0,0,0,-,-,
O=CNc1ccc2c(c1)Cc1cccc(NC=O)c1-2,0,0,0,0,0,0,-,-,
O=C(Nc1ccc(Cl)cc1)c1cc2c(cc1O)[nH]c1ccccc12,0,0,0,91,0,0,85,53,
O=C(Nc1cc(S(=O)(=O)Nc2ccccc2F)ccc1Cl)c1ccc(F)cc1F,0,0,0,46.6,0,0,41.8,12.6,
COc1ccc(C2=Nc3ccccc3N(C(=O)c3ccc(C(F)(F)F)cc3)C2C(=O)Nc2ccc3c(c2)OCCO3)cc1 (stereo unspecified),0,-,0,0,0,0,-,-,
O=C(CSc1ccc2ccccc2c1)Nc1ccc(S(=O)(=O)Nc2nccs2)cc1,0,0,0,74.4,0,0,70.7,35.9,
Cc1cccc(C)c1-n1cccc1/C=C1/C(=N)N2C(=NC1=O)SN=C2S(C)(=O)=O,0,0,0,88,0,0,85,59,
CCOC(=O)N1CCN(C(=O)C[C@H]2C[C@@]3(C(=O)OC)C(=C[C@H](C(C)(C)C)O[C@@H]3C)N(Cc3ccco3)C2=O)CC1,0,-,-,0,0,0,-,-,
COc1cccc(/C=C2\SC(=S)N(CCCC(=O)Nc3ccc(C(=O)O)cc3)C2=O)c1,0,0,0,69.1,0,0,61.0,21.8,
SMILES,UHRF1 binding,DNMT1 block,PG9 Ab binder,rCAG RNA binder,LEDGF integ inh,MBD2 inh,rCAG binder conf,DNA CAG counter,others
Cc1c(Nc2nc3ccccc3nc2NS(=O)(=O)c2cccc(Cl)c2)c(=O)n(-c2ccccc2)n1C,0,0,0,52,0,0,48,15,
O=C(Cn1nnc(-c2ccncc2)n1)Nc1ccc(Cl)cc1,0,-,-,0,0,0,-,-,
Cc1cccc(C(=O)Nc2nc3ncccn3c2-c2ccc(F)c(F)c2)c1,0,-,-,0,0,0,-,-,
O=C(CN1C(=O)S/C(=C\c2cccs2)C1=O)Nc1ccc(O)cc1C(=O)O,0,0,0,68,0,0,49,15,
CN(CC(=O)Nc1c(Cl)cccc1Cl)C(=O)C1CSC2(C)CCC(=O)N12 (stereo unspecified),0,0,0,0,0,0,-,-,
Cc1cc(Nc2ccc(C(=O)O)cc2)nc(N)n1,0,0,0,0,0,0,-,-,
CC1(C(=O)Nc2ccc3c(c2)OCO3)CCN1C(=O)C1CCCCC1 (stereo unspecified),0,0,0,0,0,0,-,-,
O=C(O)CCC(=O)Nc1ccc(-c2nc3ccc(C(=O)c4ccccc4)cc3[nH]2)cc1,0,0,0,45,0,0,35,7.9,
Cc1ccc(NC(=O)[C@@H]2CC(=O)O[C@@H]2c2ccccc2)cc1C,0,-,-,0,0,0,-,-,
COc1ccc(C(=O)O)cc1NC(=S)NC(=O)c1ccc(-c2ccc(Cl)cc2)o1,0,0,0,40,0,0,72,32,DNA CAG DR=7.7
CC(C)OP(=O)(OC(C)C)C1(NS(=O)(=O)c2ccc(Cl)cc2)C=C(Cl)C(=O)C(Cl)=C1,0,0,0,40.1,0,0,0,5.9,
CC[C@](C)(O)c1cc2ccccc2c(=O)o1,0,0,0,0,0,0,-,-,
O=C(CSc1nc2ccccc2s1)NNC(=S)Nc1ccc(Br)cc1,0,0,0,53,0,0,61,22,
COC(=O)C1CN(CCc2ccccc2)CCS(=O)(=O)N1Cc1ccc(C(F)(F)F)cc1 (stereo unspecified),0,-,-,0,0,0,-,-,
CCOC(=O)c1cc(-c2cccc(C(F)(F)F)c2)nc2nc(SC)[nH]c(=O)c12,0,0,0,0,0,0,-,-,
CCCC(=O)N(Cc1cc(=O)[nH]c2ccccc12)c1ccc(C)cc1C,0,0,0,0,0,0,-,-,
O=C(Nc1cccc(C(=O)O)c1)/C(=C\c1ccc2c(c1)OCO2)NC(=O)c1ccc(Br)cc1,0,0,0,42.7,0,0,0,6.9,
